We go through 49 molecules from ChEMBL document CHEMBL3988442, “University of Dundee, Small-Polar-MMV Screening Library” (2021).

About 13,000 (27%) of roughly 48,000 compounds showed an effect of 50% or more. The list shows a part of the results.

The test system of this experiment is Wolbachia pipientis. Kind of experiment: Anti-Wolbachia Cell-Based Screen. It is filed as functional. Details: scale not given: in the data most compounds retested in dose-response had high values. The conditions noted are these: 5 µM.
On to `CC(C)=CCN1CCN(C(=O)c2snnc2C)[C@H]2CS(=O)(=O)C[C@H]21`, for which the “Percent Effect” value is given as -1.087%.
Consider `CS(=O)(=O)N1CCC(C(=O)N2CCOc3ccccc32)CC1`, for which the “Percent Effect” value is 5.703%.
As for `Cc1nnc(SCc2ccccn2)s1`, the “Percent Effect” value was found to be 113.6%.
Consider `N#Cc1cc(Br)ccc1NC1CCN(CC(N)=O)CC1`, for which the “Percent Effect” value is -6.071%.
For `Cc1noc(C)c1C(=O)N1CCCC1c1c(C)nn(C)c1Cl` (centres undefined), the “Percent Effect” value is recorded as 2.958%.
In the case of `CCN(CC)Cc1cc(C(=O)N2CC(C)(C)[C@@](C)(O)C2)c(C)o1`, the “Percent Effect” value is -3.4%.
In the case of `CCOc1ccc(Cl)cc1C(C(=O)O)N1CCC(CO)CC1` (centres undefined), the “Percent Effect” value was -16.74%.
On to `O=C(Cc1ccc(S(=O)(=O)C(F)F)cc1)N1CCC1`, for which the “Percent Effect” value was determined as -8.484%.
In the case of `CCCS(=O)(=O)CC(=O)N1CCN(CC2CC2)c2ccccc21` it was -17.3%.
In the case of `O=C(c1ccc(-n2cccn2)nc1)N1CCC(c2ccn[nH]2)C1` (centres undefined), the “Percent Effect” value is on record as 151%.
For `Cn1cncc1-c1nnc([C@H]2CCN(CC(C)(C)C)C2)o1`, the “Percent Effect” value is recorded as -4.073%.
In the case of `COc1cc(OC)cc(-n2ccnc2-c2cc3n(n2)CCNC3)c1`, the “Percent Effect” value is given as -3.796%.
`CCC(c1nc(C(C)C)nn1-c1ccccn1)n1cccn1` (centres undefined): the “Percent Effect” value stood at 8.011%.
On to `O=C(CN1CCCCC1Cn1cncn1)NCCOc1ccccc1` (centres undefined), for which the “Percent Effect” value amounted to 140%.
Take `CCOC(C)c1nc(CN2CCC(CNC(C)=O)CC2)cs1` (centres undefined): the “Percent Effect” value was -3.059%.
`COc1ccccc1CNC(=O)C[S+]([O-])Cc1cc(C)on1` (centres undefined): the “Percent Effect” value worked out at 100.1%.
For the molecule `CCOC1COC2(CCN(S(=O)(=O)c3cccc(F)c3)CC2)C1` (centres undefined), the “Percent Effect” value is -12.88%.
In the case of `COc1cc(C)nc(N2CCN(C(=O)c3ccc(Cl)o3)CC2)n1`, the “Percent Effect” value stood at 4.762%.
Regarding `Cc1ncsc1CCC(=O)N1CCCC[C@H](N(C)C)C1`, the “Percent Effect” value stood at 4.231%.
Turning to `CCS(=O)(=O)CCNC(=O)c1ccc(-c2ccc(C)cc2)cc1F`, the “Percent Effect” value is recorded as -13.74%.
On to `CCOc1cccc(CNC(C)c2ccc(-n3ccnc3)cc2)c1O` (centres undefined), for which the “Percent Effect” value is reported as -2.856%.
On to `CCN1CCCC(c2c(-c3ccccc3)ncn2CCc2c[nH]cn2)C1` (centres undefined), for which the “Percent Effect” value is -19.27%.
In the case of `CS(=O)(=O)Cc1nc(CN2CCc3ccccc3CC2)cs1` it was 14.86%; in that of `O=C(c1ccc(F)cc1F)N1CC[C@H](O)[C@@H](N2CCOCC2)CC1`, 0.4748%; in that of `CC1CCN(C(=O)C2(Cc3cc(C4CCOC4)no3)CCNCC2)CC1.Cl` (centres undefined), 189.1%.
Regarding `CCn1ncc(S(=O)(=O)N[C@@H]2CC[C@@H](n3ccnc3)[C@@H]2O)c1C`, the “Percent Effect” value is recorded as 136.9%.
For the molecule `COCCN1CC2(CCN(Cc3ccco3)CC2)c2ccccc21`, the “Percent Effect” value was -16.07%.
As for `CCN(CC)C(=O)[C@@H]1C[C@@H](NC(=O)c2ccoc2)CN1C`, the “Percent Effect” value is given as 5.596%.
As for `CS(=O)(=O)NCCn1ccc(-c2cccs2)n1`, the “Percent Effect” value was -6.394%.
As to `COCC(=O)N1CC(=O)c2sc(Nc3ccc(F)cc3F)nc2C1`, the “Percent Effect” value is on record as 92.12%.
`Cc1nc(CN2C[C@@H]3CCCO[C@@H]3[C@H](N(C)C(C)C)C2)cs1.O=C(O)C(F)(F)F.O=C(O)C(F)(F)F`: the “Percent Effect” value came out at -4.847%.
Consider `COc1cc(N2C[C@@H](C)[C@](O)(C3CC3)C2)nc(N)n1`, for which the “Percent Effect” value is on record as -24.25%.
Take `CCCc1nccn1CCn1cnc2ccsc2c1=O`: the “Percent Effect” value is on record as -10.48%.
As for `Cc1ccc(C(=O)NCC2CCN(C)c3ccccc32)c(=O)[nH]1` (centres undefined), the “Percent Effect” value is given as -6.721%.
As to `CO[C@@H]1CCN(c2ncc(F)cn2)[C@@H]2CN(Cc3cccnc3)C[C@@H]21.O=C(O)C(F)(F)F.O=C(O)C(F)(F)F.O=C(O)C(F)(F)F`, the “Percent Effect” value was -6.486%.
In the case of `CO[C@H]1CC[C@H]2[C@H]1OCCN2C(=O)CCOc1ccccc1`, the “Percent Effect” value is listed as 104.1%.
`CCc1cnc(CN2C(=O)CC3(CCSC3)C2=O)o1` (centres undefined): the “Percent Effect” value is on record as -1.105%.
On to `N#CCCN(CCC#N)C(=O)c1ccc(COc2ccccc2C#N)o1`, for which the “Percent Effect” value is -1.523%.
`COc1ncccc1C(=O)N1CCC(c2nnc(C3CC3)o2)CC1`: the “Percent Effect” value amounted to 16.61%.
As to `CCc1nnc2n1CCN(C(=O)Cc1csc(-c3ccco3)n1)C2`, the “Percent Effect” value stood at -5.069%.
On to `CCc1nc(CC)n(CC(=O)NCc2ccccc2C)n1`, for which the “Percent Effect” value is on record as 109.4%.
With `c1ccc(CCN2CCCC2c2ccnc(Nc3cnccn3)n2)cc1` (centres undefined), the “Percent Effect” value is 169.2%.
Take `CCOc1cccnc1C(=O)N1CCC(c2ccccc2OC)C1` (centres undefined): the “Percent Effect” value stood at -1.787%.
Consider `Cc1cccc(Cn2ccc(NS(C)(=O)=O)n2)c1`, for which the “Percent Effect” value is -2.498%.
Take `CCCSCC(=O)NS(=O)(=O)c1ccc2c(c1)OCCO2`: the “Percent Effect” value is on record as -7.969%.
As for `CC(C)N(C)Cc1ccccc1CNc1ccc2nncn2n1`, the “Percent Effect” value was -2.79%.
As to `Cc1cc(NC(=O)NCCc2ccc3c(c2)OCCO3)n(C)n1`, the “Percent Effect” value stood at -3.946%.
Consider `O=C(NC[C@H]1OC[C@@H](NCc2ccccc2)[C@@H]1O)Nc1ccc(F)cc1`, for which the “Percent Effect” value is listed as -15.63%.
On to `CO[C@H]1C[C@@H](O)C12CCN(CCCOc1ccc(C(N)=O)cc1)CC2`, for which the “Percent Effect” value is 113.2%.
